Screens (PubChem BioAssay)
ClpP mod: qHTS Assay for Activators of ClpP; purified B. subtilis ClpP, FRET peptide cleavage, 20 min; Potency, µM (top dose mostly 57.5 µM), for inactives: at the highest dose activity change, negative = active; actives 1.9% (n = 340,000); AID 651965, 2013; ATP-dependent Clp protease proteolytic subunit (Bacillus subtilis (strain 168)), P80244; active = well fitted falling curve with a large enough effect; inconclusive = small, poorly fitted or top-dose-only effect; inactive = no such curve, though single readings can be large or run the other way; note: potency is the fitted concentration of half-maximal effect; the source files actives as falling curves though it sought activators and does not explain the sign; nearly all actives have a fitted effect of over 65% in size
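FRET quenching reversal measured ClpP activation: 10 microg/mL B. subtilis ClpP at pH 8 with the FRET-FV decapeptide, read at 430 nm after 320 nm excitation. The 20-min minus 0-min signal was scaled between DMSO/no-enzyme wells and ADEP (5.8 microM final).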
LDHA inh: qHTS assay for inhibitors of human lactate dehydrogenase; activity change, % (values are at about 110 or 230 µM); L-lactate dehydrogenase A chain (Homo sapiens), P00338; actives 0.15% (n = 480,000); purified LDHA, NADH/diaphorase-resazurin fluorescence; hits give low values; in the data active = activity change below about -30%; inconclusive = mostly about -25% to -30%;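 note: plate controls were DMSO wells for no effect and wells without enzyme for full effect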
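Human LDH5 (2 nM) was incubated with 0.06 mM NADH and 0.2 mM pyruvate for 5 min at room temperature in Tris pH 7.4. Remaining NADH was coupled through diaphorase/resazurin, and resorufin fluorescence was read at 0 and 20 min.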
KCNH2 WT inh: qHTS for Inhibitors of KCHN2 3.1: Wildtype qHTS; Voltage-gated inwardly rectifying potassium channel KCNH2 (Homo sapiens), Q12809; U2OS, BacMam KCNH2, thallium flux FluxOr; hits give low values; activity change, % at 1.84 µM; actives 0.37% (n = 340,000); AID 720551, 2013;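 active = maximum activity change below -70%; inconclusive = maximum activity change between -70% and -50%; inactive = maximum activity change above -50%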; note: % is set by controls: 0 for no effect and ±100 for the full control effect
Target sequence (Q12809 whole entry, looked up): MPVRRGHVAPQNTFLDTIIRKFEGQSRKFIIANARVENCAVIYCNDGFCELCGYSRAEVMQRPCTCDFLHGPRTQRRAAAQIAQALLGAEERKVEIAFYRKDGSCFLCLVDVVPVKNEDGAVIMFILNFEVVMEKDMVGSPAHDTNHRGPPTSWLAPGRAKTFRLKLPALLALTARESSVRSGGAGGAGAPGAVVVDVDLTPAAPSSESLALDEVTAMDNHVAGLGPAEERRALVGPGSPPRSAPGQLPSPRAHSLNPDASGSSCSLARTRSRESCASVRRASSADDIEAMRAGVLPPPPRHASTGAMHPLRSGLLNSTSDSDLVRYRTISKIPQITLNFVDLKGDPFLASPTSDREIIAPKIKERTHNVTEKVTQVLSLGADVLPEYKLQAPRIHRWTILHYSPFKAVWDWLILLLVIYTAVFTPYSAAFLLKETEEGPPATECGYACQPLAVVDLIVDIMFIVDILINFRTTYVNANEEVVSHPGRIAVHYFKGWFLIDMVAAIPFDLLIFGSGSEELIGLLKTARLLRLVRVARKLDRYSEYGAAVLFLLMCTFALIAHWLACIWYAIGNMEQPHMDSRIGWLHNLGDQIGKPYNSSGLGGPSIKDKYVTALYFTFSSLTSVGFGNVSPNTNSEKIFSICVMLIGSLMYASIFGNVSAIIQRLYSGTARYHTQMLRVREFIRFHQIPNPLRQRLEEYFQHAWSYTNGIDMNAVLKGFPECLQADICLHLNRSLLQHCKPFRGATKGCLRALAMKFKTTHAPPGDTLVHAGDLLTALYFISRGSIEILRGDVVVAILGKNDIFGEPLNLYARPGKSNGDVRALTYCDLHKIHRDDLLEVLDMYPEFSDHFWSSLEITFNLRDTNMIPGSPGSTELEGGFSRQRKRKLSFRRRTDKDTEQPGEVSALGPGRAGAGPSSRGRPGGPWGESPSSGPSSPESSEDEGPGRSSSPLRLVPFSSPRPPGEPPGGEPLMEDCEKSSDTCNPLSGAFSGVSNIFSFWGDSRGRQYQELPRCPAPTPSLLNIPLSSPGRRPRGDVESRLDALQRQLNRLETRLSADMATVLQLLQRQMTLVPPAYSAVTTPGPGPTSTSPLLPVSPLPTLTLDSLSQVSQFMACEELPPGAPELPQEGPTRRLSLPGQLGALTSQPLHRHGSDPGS
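U2OS cells transduced with wild-type KCNH2 virus are loaded with FluxOr dye for 45 min, and thallium flux is measured in kinetic reads before and after stimulation buffer. Rate constants are normalized to DMSO controls.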
KCNH2 3.1 block: qHTS for Inhibitors of KCHN2 3.1: Mutant qHTS; activity change, % (tested at about 1.8 µM); actives 0.95% (n = 340,000); U2OS KCNH2 3.1, thallium flux FluxOr; hits give low values;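 active = maximum activity change below -70%; inconclusive = maximum activity change from -70% to -50%; inactive = maximum activity change above -50%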;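 note: thallium influx rate constant from kinetic fluorescence after stimulation buffer; % is set by controls: 0 for no effect and ±100 for the full control effect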
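Kinetic fluorescence (2 min after stimulation buffer) measures Tl+ influx through KCNH2 3.1 expressed by viral transduction in U2OS cells; the rate constant is normalized against DMSO controls serving as positive and negative references.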
Chronic BCR inh: qHTS Assay to Find Inhibitors of Chronic Active B-Cell Receptor Signaling; ABC-DLBCL IkBa-CBG/CBR reporter, luminescence ratio, 4 h; Potency, µM (highest dose often 46.1 µM), for inactives: top-dose activity change, negative = inhibition, actives largely listed as inhibitors; actives 0.05% (n = 340,000); AID 493014, 2011; active = well fitted inhibition curve with a large enough effect in the signal ratio, with a control signal flat, not every such curve was filed as active; inconclusive = small, poorly fitted or top-dose-only effect, or effect the other way, or a change in a side signal; the % refers to the signal ratio;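 note: potency is the fitted concentration of half-maximal effect; plate controls were basal doxycycline-induced cells for no effect and cells given 10 µM MG132 for full effect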
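Concentration-response series (up to 46 uM) were applied to TMD8 dual-reporter cells for 4 h at 37C with doxycycline. Green/red ratio, after filter-overlap correction, defined %Activity; red signal alone was normalised to basal cells and zero luminescence.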
ALOX12 inh: Primary qHTS assay for inhibitors of human arachidonate 12S-lipoxygenase (ALOX12): Round 2. purified 12hLO, xylenol orange hydroperoxide absorbance. Potency, µM (top dose mostly 108 µM), without a hit: at the highest dose activity change, negative = inhibition, most hits filed as inhibitors. actives 1.1% (n = 580,000); active = well fitted inhibition curve with a large enough effect; inconclusive = small, poorly fitted or top-dose-only effect, or another doubt; inactive = no such curve, though single readings can be large or run the other way; note: potency is the fitted concentration of half-maximal effect; % is set by controls: 0 for no effect and ±100 for the full control effect
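Purified human 12hLO at 150 nM in 25 mM Hepes, 0.01% Triton X-100, pH 7.0, preincubated 15 min at room temperature with compound. Reaction started with 40 uM arachidonic acid, 30 min at room temperature. Hydroperoxide measured by Fe-xylenol orange, 573/405 nm absorbance ratio.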
Numbers without * were called inactive; [ ] = another dose, or the depositor's remark. Hits are enriched below; roughly 3% of the tested compounds scored in any of these assays.

How did Cc1oc2cc3oc(=O)c4c(c3cc2c1C)CCC4 do in these assays?
ClpP mod: -12%; LDHA inh: -9; KCNH2 WT inh: 7; KCNH2 3.1 block: -5; Chronic BCR inh: 9%; ALOX12 inh: 0%

Results for CC(=O)Nc1ccc(NC(=O)c2nccnc2C(=O)O)cn1 ?
ClpP mod: -2%; LDHA inh: 1; KCNH2 WT inh: -5; KCNH2 3.1 block: -20; Chronic BCR inh: -2%; ALOX12 inh: inconclusive

Results for CON(C)C(=O)C(NC(=O)c1ccc(F)cc1)C(C)C (stereo not given) ?
LDHA inh: -4; ALOX12 inh: inconclusive

Results for CC(CCc1ccc(O)cc1)NCCC(c1ccccc1)c1ccccc1 (stereo not given) ?
LDHA inh: -17; KCNH2 WT inh: -119*; KCNH2 3.1 block: -96*; Chronic BCR inh: inconclusive; ALOX12 inh: 24%

What do the screens show for `O=c1[nH]c(Nc2ccccc2)cc2cc(Br)ccc12`?
ClpP mod: -4%; LDHA inh: 12; KCNH2 WT inh: 0; KCNH2 3.1 block: 18; ALOX12 inh: 16µM*

What do the screens show for `COc1ccccc1NC(=O)/C=C/c1cc([N+](=O)[O-])ccc1OC(F)F`?
ClpP mod: 0%; LDHA inh: -3; KCNH2 WT inh: -15; KCNH2 3.1 block: -3; Chronic BCR inh: -19%; ALOX12 inh: 0%

How did Cc1cccc(NS(=O)(=O)c2ccc(Oc3ccccc3)cc2)n1 do in these assays?
ClpP mod: 22µM*; LDHA inh: 0; KCNH2 WT inh: 4; KCNH2 3.1 block: -1; Chronic BCR inh: -14%; ALOX12 inh: -13%

What do the screens show for `CC(C)CC(=O)N1CCN(Cc2ccc3c(c2)OCO3)CC1`?
ClpP mod: 4%; LDHA inh: -11; KCNH2 WT inh: -133*; KCNH2 3.1 block: 16; Chronic BCR inh: -9%; ALOX12 inh: inconclusive

Results for CCOC(=O)C1=CCN(S(=O)(=O)c2ccc(C)cc2)C1c1ccccc1 (stereo not given) ?
ClpP mod: -2%; LDHA inh: -2; ALOX12 inh: 3%

How did COc1ccc(OCCCC(=O)Oc2ccc3oc4ccccc4c3c2)cc1 do in these assays?
LDHA inh: 3; ALOX12 inh: 13µM*

What do the screens show for `N#CC1=C(N)OC2=C(C(=O)CC(c3ccccc3Cl)C2)C1c1ccc(Cl)cc1` (stereo not given)?
LDHA inh: 13; ALOX12 inh: 16µM*

Results for CCNC(=S)Nc1cccc(S(=O)(=O)Nc2ccccc2OC)c1 ?
LDHA inh: -11; KCNH2 WT inh: 3; KCNH2 3.1 block: -85*; Chronic BCR inh: -1%; ALOX12 inh: -1%

How did CCCOc1ccc(C(=O)NNC(=S)NC(=O)c2ccco2)cc1 do in these assays?
ClpP mod: -3%; LDHA inh: -7; KCNH2 WT inh: -11; KCNH2 3.1 block: -1; Chronic BCR inh: inconclusive; ALOX12 inh: 40µM*

How did CC(C)NC(=O)N(C1CCOCC1)C1CN(S(=O)(=O)c2cn(C)cn2)C1 do in these assays?
ALOX12 inh: 0%

What do the screens show for `COc1cccc(NC(=O)Cn2c(N3CCc4ccccc4C3)nc(C)cc2=O)c1`?
ALOX12 inh: 28µM*

What do the screens show for `Cc1cccc(C(C)C)c1NC(=O)/C=C/c1ccc(F)cc1`?
LDHA inh: -1; ALOX12 inh: 39%

How did Cc1ccc(-c2ccc(/C=N/NC(N)=S)o2)cc1 do in these assays?
LDHA inh: -8; KCNH2 WT inh: -3; KCNH2 3.1 block: -4; Chronic BCR inh: 22µM*; ALOX12 inh: 45µM*

What do the screens show for `CCN1CCCC1CN(Cc1cc2ccc(C)cc2[nH]c1=O)C(=S)Nc1ccc(F)cc1` (stereo not given)?
ClpP mod: -22%; LDHA inh: -8; KCNH2 WT inh: -71*; KCNH2 3.1 block: -85*; Chronic BCR inh: inconclusive; ALOX12 inh: inconclusive

How did Cc1ccc(/C=C2\SC(=S)N(NS(=O)(=O)c3ccc(C)cc3)C2=O)cc1 do in these assays?
ClpP mod: 1%; LDHA inh: -3; KCNH2 WT inh: -1; KCNH2 3.1 block: 22; Chronic BCR inh: -1%; ALOX12 inh: 35µM*

Results for CCc1nc(N)c(C#N)c(-c2cccs2)c1C ?
LDHA inh: -4; ALOX12 inh: 19%

Results for N#CCCSc1sc(=S)sc1SCc1c(F)c(F)c(F)c(F)c1F ?
LDHA inh: 3; ALOX12 inh: inconclusive

Results for CCc1ccc(C2C=C(c3ccc(OC)cc3)Nc3nnnn32)cc1 (stereo not given) ?
LDHA inh: 6; ALOX12 inh: inconclusive

Results for CCN1CCN(CCOc2ccc3cc(-c4ccc(OC)cc4)c(=O)oc3c2)CC1 ?
LDHA inh: -1; ALOX12 inh: inconclusive

What do the screens show for `CC(C)C[C@@H](CN1CCCC1CN1C(=S)NC[C@@H]1Cc1ccccc1)N1C[C@H](Cc2ccccc2)N(CCc2ccccc2)C1=S` (stereo not given in full)?
ClpP mod: -5%; LDHA inh: -10; ALOX12 inh: 40µM*

How did CCOC(=O)c1cc(C#N)c(SC)nc1-c1ccccc1 do in these assays?
ClpP mod: -7%; LDHA inh: -2; KCNH2 WT inh: -10; KCNH2 3.1 block: -36; Chronic BCR inh: 5%; ALOX12 inh: 3%
